# The whole screen tested about 320,000 compounds, of which about 2,100 (0.66%) were called active. About 53% were inconclusive and are not listed. Calls come from the whole dose curve; as a rule, active = well fitted inhibition curve with a large enough effect in the signal ratio, with a control signal flat (not every such curve was filed as active); inconclusive = small, poorly fitted or top-dose-only effect, or effect the other way, or a change in a side signal; inactive = flat fitted curve, though single readings scatter; the % refers to the signal ratio. The sample as a whole holds a higher share of actives than the screen did.
# Test: qHTS Assay for Lipid Storage Modulators in Drosophila S3 Cells;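 for cell number change: cells counted by Cell Tracker Red CMTPX staining in the red channel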; for lipid storage change, negative = inhibition: % is set by controls: 0 for no effect and ±100 for the full control effect
# Conditions: BODIPY lipid droplet fluorescence, 18-24 h, cells fed with added oleic acid; cell number change: measured here: cell count max response; series mostly up to 46.1 µM
# In short: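 Drosophila S3 cells loaded with oleic acid (400 uM, as added) and compounds at several concentrations; lipid droplets imaged by 488-nm laser-scanning cytometry, 500–530 nm intensity and object ratio to cell channel. Percent activity normalized to 20 uM Triacsin C.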
# Potency is the fitted concentration of half-maximal effect.
SMILES,Potency,cell number change,"lipid storage change, negative = inhibition"
O=C(Cn1nnc2ccccc21)OCC(=O)c1ccccc1,inactive,-10.5%,
CCCCCC(=O)Nc1cc(N(C)C)nc2ccccc12,inactive,6.14%,
Cc1ccc2c(COC(=O)c3ccccc3OC(F)F)cc(=O)oc2c1,inactive,26.6%,
COCCn1c(SCC(=O)NNC(=O)c2ccccc2)nc2ccccc2c1=O,inactive,22%,
Cc1ccc(N(CC(O)CN2CCCCC2)S(=O)(=O)c2ccccc2)cc1 (stereo not given),inactive,-15.7%,
O=C(COc1ccc([N+](=O)[O-])cc1)Nc1cc(C(=O)O)cc(C(=O)O)c1,inactive,11.2%,
CC12CCC(C(=O)NCc3ccccc3)(OC1=O)C2(C)C (stereo not given),inactive,-20.7%,
COc1ccccc1NC(=O)c1c([N+](=O)[O-])c(C(C)(C)C)nn1C,inactive,11.1%,
COc1ccccc1-c1ccc(SCC(=O)NCc2ccc3c(c2)OCO3)nn1,inactive,,
NNC(=O)COc1ccc2oc3c(c2c1)CCCC3,inactive,10.5%,
CCC(C)C(NC(=O)c1ccc(Cl)cc1)C(=O)O (stereo not given),inactive,-1.98%,
COc1ccc(CN(Cc2ccc(OC)cc2)S(=O)(=O)c2ccc(-n3cnnn3)c(C)c2)cc1,inactive,-0.43%,
Cc1ccc(C)c(OCCC(=O)OCC(=O)Nc2cccc(S(=O)(=O)N3CCCC3)c2)c1,inactive,13%,
COc1ccc(-c2csc(NC(=O)CN3C(=O)NC4(CCCC4)C3=O)n2)c(OC)c1,6.51 µM (active),,
Cc1cc(C)n2nc(C(=O)NNC(=O)c3ccccc3)nc2n1,inactive,14%,
CC(=Nc1ccc(O)cc1)c1sc2ccccc2c1O,inactive,0.835%,
Cc1ccc(SCC(=O)OCC(=O)NC(C)c2ccc(Br)cc2)cc1 (stereo not given),inactive,-2.31%,
O=C(/C=C/c1cccc([N+](=O)[O-])c1)N1CCN(c2ccc(F)cc2)CC1,20.6 µM (active),2.7%,
CC(=O)c1ccc(OC(C)C)c(CC(C(N)=O)C(N)=O)c1,25.9 µM (active),,
Fc1cccc(NC(=S)NC2CCCCCCC2)c1,inactive,-22.8%,
CCn1c(CSc2nc3ccccc3s2)nnc1SCC(=O)NCC(=O)OC,25.9 µM (active),-13.2%,
CC(C)c1ccc(S(=O)(=O)N2CCN(C(=O)C3CC3C)CC2)cc1 (stereo not given),,13.5%,9.88% [at 0.0737 µM] (inactive)
C=CCOc1c(CNC2CCCC2)cc(Cl)cc1OC,inactive,36.7%,
COc1ccccc1Nc1nc(N)nc(CSC(=S)N2CCC(C)CC2)n1,inactive,8.57%,

SMILES,Potency,cell number change,"lipid storage change, negative = inhibition"
COc1cc(/C=C2\CC/C(=C\c3ccc(OCCO)c(OC)c3)C2=O)ccc1OCCO,16.4 µM (active),11.6%,
Cc1cc(C)n(-c2cc(N3CCOCC3)ncn2)n1,inactive,-1.49%,
COc1ccc(-n2nc([N+](=O)[O-])c(=NCCc3ccc(C)cc3)n2O)cc1,inactive,-0.674%,
O=C(Cc1ccc(F)cc1)N1CCN(c2ccc([N+](=O)[O-])cc2)CC1,inactive,11.6%,
Nc1nc(-c2ccccc2)c(-c2ccc([N+](=O)[O-])cc2)s1,inactive,0.729%,
CC(=O)Nc1cccc(C(=O)NC(C)c2ccc(-n3ccnc3)cc2)c1 (stereo not given),inactive,,
COc1ccc2c(c1)c(CC(=O)OCC(N)=O)c(C)n2C(=O)c1ccc(Cl)cc1,inactive,-0.195%,
O=C(Nc1ccccc1)NC1CCN(Cc2c(F)cccc2Cl)CC1,inactive,4.31%,
O=C1NC2(CCCCC2)Cc2ccccc21,inactive,2.36%,
CCCCC1C(=O)CC[C@H]2[C@@H]1CC(=O)[C@@H]2C/C=C\CCCC(=O)O (stereo not given in full),9.2 µM (active),-6.62%,
CC(=O)Nc1ccc(S(=O)(=O)NCCC(=O)NCCCc2ccccc2)cc1,1.64 µM (active),6.57%,
CC(C)CC(NC(=O)c1ccccc1)C(=O)OCC(=O)Nc1ccc(Br)cn1 (stereo not given),inactive,,
COc1ccc(S(=O)(=O)N2CCC(C(=O)NCc3cccc(OC)c3)CC2)cc1,inactive,29.1%,
COc1ccc(NC(=O)COc2cccc(-n3cnnn3)c2)cc1,inactive,-3.85%,
O=C(N/N=C/c1ccccc1)c1ccc(NC(=O)c2ccc(F)cc2)cc1,inactive,8.73%,
CC(C)(C)C(=O)COC(=O)c1ccc2c(c1)C(=O)N(Cc1ccco1)C2=O,0.259 µM (active),2.14%,
O=C(COc1ccc(Cl)cc1Cl)N/N=C/c1ccc(OC2OC(CO)C(O)C(O)C2O)cc1 (stereo not given),inactive,14.9%,
CCCCCCSc1cccc(-c2nc3cc(C)ccn3c2NC2CCCCC2)c1,inactive,-11.8%,
COc1ccc(NC(=O)C(=O)Nc2cccc3cccnc23)cc1OC,inactive,32.1%,
Cc1cc(C)c(S(=O)(=O)N2CCOC2CNC(=O)C(=O)NCCCN2CCOCC2)c(C)c1 (stereo not given),inactive,8.11%,
COc1ccc(NS(=O)(=O)CC23CCC(CC2=O)C3(C)C)cc1 (stereo not given),inactive,6.22%,
COc1cccc(NC(=O)c2ccc(CN3CCc4ccccc4C3)cc2)c1,inactive,26.4%,
CCOC(=O)N1CCN(C(=O)CN(c2ccccc2OC)S(=O)(=O)c2ccc(C)cc2)CC1,inactive,,
CCOC(=O)Cc1nnc(NC(=O)CSc2ccc(C)cc2)s1,inactive,10.4%,

SMILES,Potency,cell number change,"lipid storage change, negative = inhibition"
CCOc1ccccc1OCC(=O)NN1Cc2ccccc2C1=N,inactive,,
CC1CCN(c2ccc(NC(=O)c3cccnc3)cc2)CC1,20.6 µM (active),-20.1%,
Cc1ccc(-c2ccccc2NC(=O)CS(=O)CC(=O)Nc2ccc(C)c(Cl)c2)o1 (stereo not given),23.1 µM (active),-13%,
COc1ccc(OC)c(NC(=O)CC2SC(=Nc3ccc(F)cc3)N(CCC3=CCCCC3)C2=O)c1 (stereo not given),inactive,1.52%,
CCc1nn(C(CC)C(=O)NCc2cccc(OC)c2)c(=O)c2cc3occc3n12 (stereo not given),inactive,,
CC(C)c1ccc2c(c1)[C@H]1OCC[C@H]1[C@@H](c1cccs1)N2,inactive,-7.55%,
O=C(Cn1nnc(-c2ccc(OCc3ccccc3F)cc2)n1)N1CCOCC1,inactive,-16.4%,
COc1ccc(-c2cc(C(=O)N3CCN(c4ccccc4F)CC3)c3ccccc3n2)c(OC)c1,3.26 µM (active),-25.7%,
CCN(CC)CCN1C(=O)C2C(C(=O)Nc3ccc(C(C)C)cc3)C3C=CC2(O3)C1C(=O)NC1CCCCC1 (stereo not given),inactive,1.35%,
COc1cc(CN2CCSCC2)cc(OC)c1OC,inactive,-0.391%,
Cc1cc(Br)cc2c1NC(=O)C2(O)CC(=O)c1ccco1 (stereo not given),,3.68%,9.35% [at 9.22 µM] (inactive)
O=C(OCC(=O)N1CCN(c2ccccc2)CC1)c1ccco1,23.1 µM (active),-17.5%,
COc1ccc(NC(=O)c2cccc(N3C(=O)C4C5C=CC(C6CC56)C4C3=O)c2)cc1 (stereo not given),inactive,8.84%,
COc1cc(/C=N/NC(=O)c2ccc3nc[nH]c3c2)ccc1O,inactive,8.7%,
CS(=O)(=O)N1CCC(C(=O)Nc2ccc(Cl)c(C(F)(F)F)c2)CC1,inactive,-15.8%,
CC(=O)Oc1ccc(N2C(=O)[C@@H]3[C@H](C2=O)[C@H]2c4ccccc4C=NN2[C@@H]3C(C)=O)cc1,inactive,17.5%,
CN(C)CCCNC(=O)C1CCNCC1,inactive,-14.6%,
CCCCC1CCC(C(=O)N(C)CC(=O)Nc2cccc(F)c2)CC1 (stereo not given),0.651 µM (active),20.8%,
COc1cccc(NC2=NC3(CCCCC3)N=C(N)N2)c1,6.51 µM (active),5.89%,
CCN(CC)C(=O)C1CCN(S(=O)(=O)c2ccc(-n3cnnn3)cc2)CC1,inactive,1.39%,
CCCOc1ccc(N2C(=O)CC(N3CCOCC3)C2=O)cc1 (stereo not given),inactive,5.36%,
O=C(CSc1ncnc2ccccc12)Nc1cccc(S(=O)(=O)N2CCOCC2)c1,inactive,,
CCOCCn1c(N2CCCC2)nc2c1c(=O)n(C)c(=O)n2C,inactive,-1.35%,
COc1ccc(C(C)=O)cc1COC(=O)c1cc2ccccc2cc1O,20.6 µM (active),-9.52%,

SMILES,Potency,cell number change,"lipid storage change, negative = inhibition"
O=C(O)CC1S/C(=N/N=C/c2ccc(Br)cc2)N(c2ccccc2)C1=O (stereo not given),inactive,-1.06%,
OC1(CN2CCOCC2)C2CN3CCN(C2)CC1(c1ccccc1)C3 (stereo not given),inactive,10%,
COc1ccc(NC(=O)c2ccc3c(=O)n(CC4CCCO4)c(=S)[nH]c3c2)c(OC)c1 (stereo not given),inactive,0.833%,
COc1cc2c(cc1OC)C(c1ccc(C)cc1)NC(=O)C2 (stereo not given),inactive,,
O=C1[C@@H]2Cc3c([nH]c4ccccc34)C(c3ccccc3)N2C(=O)CN1C1CC1 (stereo not given in full),4.11 µM (active),-19.8%,
Cc1ccc(S(=O)(=O)N2CCOCC2)cc1NC(=O)COc1ccc2c(C)cc(=O)oc2c1,inactive,,
O=C(COC(=O)c1nc(Cl)ccc1Cl)NC1CCCCCC1,inactive,,
O=C(Nc1nccs1)c1ccc(-c2ccc(F)c(Cl)c2)o1,10.3 µM (active),-11.8%,
COc1ccc(CC(=O)Nc2nc(-c3ccc(F)c(F)c3)cs2)cc1,inactive,17.2%,
COc1ccccc1N1CCN(C(=O)c2sc3nc4n(c(=O)c3c2C)CCC4)CC1,inactive,-21.5%,
CCOC(=O)c1c(NC(=O)C2CC=CCC2C(=O)O)sc(C)c1CC (stereo not given),inactive,12.8%,
COc1ccc(NC2CCCN(C(=O)CSc3ccccc3)C2)cc1 (stereo not given),inactive,3.54%,
O=C(CCCO)c1ccc2c(c1)OCCO2,18.4 µM (active),-5.61%,
COCCCNC(=O)c1cc(OC)c(OC)c(OC)c1,16.4 µM (active),-1.92%,
CSc1cccc(NC(=O)N2CCc3ccc(NC(=O)c4ccccn4)cc3C2)c1,inactive,-11.2%,
CCCN(CCC)CCCNC(=O)c1cn(CC)c2ccc(S(=O)(=O)N3CCOCC3)cc2c1=O,inactive,5.34%,
O=C(CCCc1ccccc1)N1CCc2ccccc21,inactive,4.72%,
COc1ccc(NC(=O)CN(C)C(=O)CSCc2ccc(C)cc2)cc1,10.3 µM (active),-11%,
COC(=O)c1ccc(Cc2ccc(C(=O)OC)o2)o1,inactive,11%,
CCCn1c(N)c(C(=O)CN(C)CC(=O)Nc2c(Cl)cccc2Cl)c(=O)[nH]c1=O,inactive,-5.76%,
COc1ccc(NC(=O)CCC(=O)N/N=C/c2cccnc2)cc1,inactive,1.18%,
COc1ccccc1NC(=O)/C(C#N)=C/c1cccnc1,inactive,14.4%,
Cn1c(SCc2cccc(C#N)c2)nc2ccccc2c1=O,inactive,7.25%,
CCNC(=S)Nc1cccc([N+](=O)[O-])c1,inactive,16.5%,

# From PubChem BioAssay AID2685 (National Center for Advancing Translational Sciences (NCATS), 2010)
